Screening results (PubChem)
PTHR1 ag – activates the human parathyroid hormone receptor PTHR1 | Q03431 | HEK293 GP2 PTHR1 cells, GloSensor cAMP luminescence, 1 h | Potency, µM (titrated, usually from 115 µM), inactives show at the highest dose activation, hits mostly activators | 410,000 tested, 0.075% active | AID 743266; note: potency is the fitted concentration of half-maximal effect; nearly all actives have a fitted effect of over 55% in size
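HEK-293-derived GP2 cells expressing PTHR1 and a GloSensor cAMP reporter, 3,000/well, plated overnight, given luciferin plus IBMX (each 0.5 mM as added) for 1 h at 37 °C, then compound for 1 h at 37 °C. Luminescence was read after 15 min at room temperature.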
KCNH2 3.1 inh – KCNH2 3.1 (human) potassium channel inhibition. U2OS KCNH2 3.1, thallium flux FluxOr; active compounds read low. AID 720553. 340,000 tested, 0.95% active. activity change, % (tested at about 1.8 µM);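 active = maximum activity change below -70%; inconclusive = maximum activity change from -70% to -50%; inactive = maximum activity change above -50%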;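 note: thallium influx rate constant from kinetic fluorescence after stimulation buffer; % is set by controls: 0 for no effect and ±100 for the full control effect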
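Thallium flux via FluxOr fluorescence (Red40 quencher, 45 min loading) in U2OS cells virally expressing the KCNH2 3.1 isoform (1.77 x 10^8 /mL virus, overnight at 37 C). Rate constants from 2-min kinetic reads post-stimulation, normalised to positive and negative controls.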
Glioma ERSR ind – ER stress response induction in glioma; U87-MG GRP78 promoter luciferase reporter, 16 h; Potency, µM, without a hit: at the highest dose activation, hits mostly activators; 420,000 tested, 0.02% active; AID 602332; note: potency is the fitted concentration of half-maximal effect; series mostly up to about 76 µM; % of control where 0% means no effect; nearly all actives have a fitted effect of over 35% in size
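Stably transfected U87-MG human glioma cells carrying a GRP78-based luminescent sensor were seeded at 1000 cells/well, pin-dosed with compounds and incubated 16 h. Luciferase reagent was then added, and end-point luminescence was read after 10 min at room temperature.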
hERG WT inh – KCNH2 (human, wildtype) channel inhibition | AID 720551 | Q12809 | activity change, % at 1.84 µM | 340,000 tested, 0.37% active | U2OS, BacMam KCNH2, thallium flux FluxOr; active compounds read low;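 active = maximum activity change below -70%; inconclusive = maximum activity change between -70% and -50%; inactive = maximum activity change above -50%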; note: % is set by controls: 0 for no effect and ±100 for the full control effect
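U2OS cells were transduced with wild-type KCNH2 virus (2.03 x 10^8 / mL) for 4 h at room temperature, then cultured overnight at 37 C. Thallium flux was read with FluxOr dye. Rate constants were normalized to DMSO controls.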
RXFP1 antagonist – antagonists of human relaxin receptor RXFP1; Q9HBX9; AID 1259400; HEK293-RXFP1, relaxin-stimulated cAMP HTRF, 30 min; active compounds read low; activity change, negative = inhibition, % at 57.5 µM; 350,000 tested, 0.59% active;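 active = activity change of -60% or lower, but not beyond a set lower limit; inconclusive = change between -60% and -40%, or beyond the set limit; inactive = change above -40%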; note: % is set by controls: 0 for no effect and ±100 for the full control effect
Target sequence (Q9HBX9 whole entry, looked up): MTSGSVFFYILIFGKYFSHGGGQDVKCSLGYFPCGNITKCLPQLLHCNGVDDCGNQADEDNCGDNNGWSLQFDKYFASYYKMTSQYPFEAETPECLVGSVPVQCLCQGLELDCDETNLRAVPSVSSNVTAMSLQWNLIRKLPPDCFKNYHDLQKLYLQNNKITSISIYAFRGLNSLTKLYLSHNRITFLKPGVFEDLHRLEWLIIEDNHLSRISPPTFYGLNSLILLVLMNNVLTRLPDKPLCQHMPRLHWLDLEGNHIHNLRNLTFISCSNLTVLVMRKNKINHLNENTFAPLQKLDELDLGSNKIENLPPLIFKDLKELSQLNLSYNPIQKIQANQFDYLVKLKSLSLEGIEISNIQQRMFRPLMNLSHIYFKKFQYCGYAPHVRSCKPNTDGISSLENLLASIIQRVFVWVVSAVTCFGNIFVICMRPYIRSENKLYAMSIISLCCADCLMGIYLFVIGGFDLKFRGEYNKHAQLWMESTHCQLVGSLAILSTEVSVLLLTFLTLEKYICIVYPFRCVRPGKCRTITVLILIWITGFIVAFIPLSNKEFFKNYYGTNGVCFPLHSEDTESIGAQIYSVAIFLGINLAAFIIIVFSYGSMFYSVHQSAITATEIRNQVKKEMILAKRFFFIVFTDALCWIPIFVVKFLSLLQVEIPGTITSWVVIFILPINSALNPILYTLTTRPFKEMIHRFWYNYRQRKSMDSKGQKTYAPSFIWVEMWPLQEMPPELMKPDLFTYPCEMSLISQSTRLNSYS
RXFP1 agonist – activates the human relaxin receptor RXFP1; Q9HBX9; HEK293T-RXFP1 cAMP TR-FRET, 30 min; response scale: percent of porcine relaxin response, buffer zero; Potency, µM (doses to about 57.5 µM), for the others: top-dose activation, hits mostly activators; 370,000 tested, 0.3% active; AID 2676; note: potency is the fitted concentration of half-maximal effect; % is set by controls: 0 for no effect and ±100 for the full control effect; nearly all actives have a fitted effect of over 60% in size
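cAMP rise read by TR-FRET after 30 min, 37C compound exposure (up to 58 uM) in RXFP1-transfected HEK293 cells with Ro 20174 present. EC50 from Hill-equation fits, with 29 nM porcine relaxin as 100% and buffer as basal.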
* hit, by the source's call; i = inactive; ? = inconclusive; . = no result given; [ ] = dose if it differs, or a comment. Hits are enriched below; roughly 1.4% of the tested compounds scored in any of these assays. Unless noted, calls come from the whole dose curve; as a rule, active = well fitted curve in the direction sought with a large enough effect; inconclusive = small, poorly fitted or top-dose-only effect, or another doubt; inactive = no such curve, though single readings can be large; an effect the other way counts as inactive or inconclusive.

SMILES	PTHR1 ag	KCNH2 3.1 inh	Glioma ERSR ind	hERG WT inh	RXFP1 antagonist	RXFP1 agonist
C=CCN(c1ccc(C(=O)Nc2ccc3c(c2)n(C)c(=O)n3C)cc1)S(C)(=O)=O	i	4	-4%	-284*	-15	-2%
Cc1cccc(NC(=O)Nc2ccccc2[N+](=O)[O-])n1	-12%	-10	-3%	-12	-8	1%
CCn1c(=O)c2sccc2n2c(CCCC(=O)NCc3cccnc3)nnc12	i	-8	-2%	19	-7	18µM*
CS(=O)(=O)c1ncc(Cl)c(C(=O)Nc2ccc(OC(F)F)cc2)n1	-65%	-7	-15%	-5	-82*	12%
O=C(NC12CC3CC(CC(C3)C1)C2)c1ccc(S(=O)(=O)N2CCOCC2)cc1	-1%	-109*	-4%	2	-2	-1%
CCCCCCCCC(C)O (stereo unspecified)	.	.	-3%	.	.	.
Cc1c(C(=O)N2CCN(CC(=O)Nc3ccccc3Cl)CC2)oc2ccc(Br)cc12	-26%	-73*	-7%	-29	4	6%
N=c1c2c(n(Cc3ccc(Cl)c(Cl)c3)c3c1CCC3)CCCC2	-19%	-23	-5%	-2	7	0%
COc1cc(OC)cc(C(=O)Nc2cccc(-c3cn4cccnc4n3)c2)c1	-1%	.	-4%	.	6	-4%
CCOC(=O)C(C)Sc1nc2c(c(=O)[nH]c(=O)n2C)n1Cc1ccc(Cl)cc1 (stereo unspecified)	-25%	-91*	-1%	?	5	5%
CC(=O)c1ccc(NC(=O)CSc2nnc(-c3ccco3)c(-c3ccco3)n2)cc1	-2%	4	1%	8	-71*	-3%
CCOc1ccc(NC(=O)OCCN2CCN(CCc3ccccc3)C(C)C2)cc1 (stereo unspecified)	-31%	-96*	-4%	-3	7	.
CC1CCC(C(C)C)C(OC(=O)Cn2c(-c3ccc(F)cc3)[n+](C)c3ccccc32)C1 (stereo unspecified)	-53%	-36	-8%	-12	?	0%
COc1ccc(-c2cn3c(n2)sc2cc(C(=O)NCc4ccccc4OC)ccc23)cc1	i	.	2%	.	6	21%
O=C(Nc1ccc(F)cc1F)c1ccco1	-19%	-77*	2%	-6	3	2%
CCN(CC)CCCN(C(=O)c1ccco1)c1nc(-c2ccc(C)cc2)cs1	?	-94*	0%	-47	-14	0%
Cc1c(Cl)cccc1-c1ccc(C(=O)N2CCN(c3ccc([N+](=O)[O-])cc3)CC2)o1	-30%[57.5 µM]	-80*	-3%	-48	-11	2%
COc1ccccc1C1(O)CCN(CC(=O)Nc2nc(-c3ccccc3)cs2)CC1	-31%	-86*	-6%	7	-76*	-1%
CC(C)C(C(=O)Nc1nccs1)c1ccc(Cl)cc1 (stereo unspecified)	-19%	-10	-1%	11	-83*	3%
N#CC(C#N)=C1C=CC=CN1/C(=C\c1ccco1)C(=O)c1ccc(Br)cc1	-13%	-43	-15%	-1	?	-1%
COc1ccccc1N(CC(=O)NCC1CCCO1)C(=O)Cn1nnc(-c2cccs2)n1 (stereo unspecified)	-4%	18	-5%	-2	-5	14%
CC1CCN(CCc2nc3cc(NC(=O)COc4ccc(Cl)cc4)ccc3n2C)CC1	-51%	-96*	-15%	11	4	1%
COc1ccc(NC(=O)CSc2nc3ccccc3c(=O)[nH]2)cc1S(N)(=O)=O	-3%	-11	-1%	-3	2	4%
O=C(Nc1ccnn1C1CCN(CCCC2CCCC2)CC1)c1ccccc1Cl	-12%	-106*	2%	-93*	-12	-6%
CCn1nc(C)c(CN2CCC(C(=O)Nc3cccc(-c4cccc(Cl)c4)c3)CC2)c1C	-21%	-95*	-8%	-94*	-10	1%
SMILES	PTHR1 ag	KCNH2 3.1 inh	Glioma ERSR ind	hERG WT inh	RXFP1 antagonist	RXFP1 agonist
CCC(Oc1ccccc1)C(=O)Nc1ccccc1N1CCCC1 (stereo unspecified)	-8%	7	9%	12	-11	2%
NC(=O)c1c(NC(=O)C2COc3ccccc3O2)sc2c1CCN(Cc1ccccc1)C2 (stereo unspecified)	-38%	-19	-3%	1	-97*	6%
COC(=O)c1cn(CC(=O)N2CCCCCC2)c2ccccc12	i	-18	-3%	12	-2	3%
CCn1cnc2c1c(=O)n(CC(=O)O)c(=O)n2Cc1ccccc1	i	-27	-2%	-2	-6	-2%
COCCn1c(SCC(=O)Nc2sc(C)c(C)c2C#N)nnc1C(C)C	i	-195*	-1%	-2	-9	1%
O=C1CCC(C(=O)N2CCC(O)CC2)CN1CCc1ccc(Cl)cc1 (stereo unspecified)	-28%	12	-4%	5	-8	-1%
O=C(NC1CCN(S(=O)(=O)c2ccc(F)cc2)CC1)C1CCCCC1	i	-3	-4%	1	-13	-3%
CC(C)C(=O)Nc1nnc2n1CCS2	i	.	-4%	.	.	-1%
CC1(C)CC(=O)C(C(C2=C(O)CC(C)(C)CC2=O)c2ccc(Br)s2)C(=O)C1 (stereo unspecified)	i	0	-14%	-9	-99*	0%
O=C(NCC1CCCO1)c1cncc(Br)c1 (stereo unspecified)	-17%	-145*	-4%	-16	-2	4%
O=C(CCCCCNc1nc(=S)[nH]c2ccccc12)NCCc1ccc(Cl)cc1	i	-49	-9%	-5	-65*	6%
COc1ccc(/C=N/n2c(SC)nnc(C(C)(C)C)c2=O)cc1	i	0	4%	-3	-27	-2%
O=C(CN1C(=O)/C(=C/c2ccccc2Cl)SC1=S)NC1C=CS(=O)(=O)C1 (stereo unspecified)	i	-11	7%	-1	-61*	2%
Cc1ccc(C)c(N2CCN(C(=O)C3CCCN(c4ncnc5c4nc4n5CCCCC4)C3)CC2)c1 (stereo unspecified)	-29%	3	-2%	21	-83*	3%
N#Cc1ccc(NC(=O)CN2CCN(c3ccccn3)CC2)cc1	-1%	-76*	-1%	40	-5	-1%
O=S(=O)(c1ccccc1)c1nc(-c2ccc(F)cc2)oc1N1CCOCC1	-13%	-1	-4%	6	18	0%
CCOCCCNC(=O)c1ccc(Cn2c(=S)[nH]c3c([nH]c4ccc(OC)cc43)c2=O)cc1	-16%	41	-1%	.	-36	2%
CCC(C)NCCCOc1cc(Cl)ccc1Cl (stereo unspecified)	-18%	-8	-4%	1	-5	0%
O=C(Nc1cc(Cl)ccc1N1CCOCC1)C1CC1	-10%	0	-2%	-9	-17	.
